Data from the supplement of paper PMC11732987, “Enantioselective OTUD7B fragment discovery through chemoproteomics screening and high-throughput optimisation” (Communications Chemistry, 2025).

Columns and labels:
Experiment in all cases: log2 ratio of Biotin-Ahx-Ub-VS probe labelling (fragment/DMSO); higher = less target engagement (more negative = stronger competition), active = hit call of the paper (q ≤ 0.05, log2 ratio ≤ -1)
Conditions in all cases: compound concentration: 200 uM; treatment time: 3 h
USP34 = USP34 (UniProt Q70CQ2)
Summary of the method: (§1)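 Each value is an average log2 ratio of fragment to vehicle, tested by unpaired t-test. The underlying Spectronaut label-free quantities were global-median-normalised, and only proteins with ≥2 unique peptides were included. Triplicate HEK293T lysate samples (495 µg) were exposed to fragment at 200 µM or vehicle for 3 h, then to Biotin-Ahx-Ub-VS at 0.5 µM final for 1 h, before NeutrAvidin enrichment of labelled DUBs, LysC and trypsin digestion, and diaPASEF LC-MS/MS.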

USP36 = molecular target: T1, USP36 (UniProt Q9P275)
T1 sequence (whole entry): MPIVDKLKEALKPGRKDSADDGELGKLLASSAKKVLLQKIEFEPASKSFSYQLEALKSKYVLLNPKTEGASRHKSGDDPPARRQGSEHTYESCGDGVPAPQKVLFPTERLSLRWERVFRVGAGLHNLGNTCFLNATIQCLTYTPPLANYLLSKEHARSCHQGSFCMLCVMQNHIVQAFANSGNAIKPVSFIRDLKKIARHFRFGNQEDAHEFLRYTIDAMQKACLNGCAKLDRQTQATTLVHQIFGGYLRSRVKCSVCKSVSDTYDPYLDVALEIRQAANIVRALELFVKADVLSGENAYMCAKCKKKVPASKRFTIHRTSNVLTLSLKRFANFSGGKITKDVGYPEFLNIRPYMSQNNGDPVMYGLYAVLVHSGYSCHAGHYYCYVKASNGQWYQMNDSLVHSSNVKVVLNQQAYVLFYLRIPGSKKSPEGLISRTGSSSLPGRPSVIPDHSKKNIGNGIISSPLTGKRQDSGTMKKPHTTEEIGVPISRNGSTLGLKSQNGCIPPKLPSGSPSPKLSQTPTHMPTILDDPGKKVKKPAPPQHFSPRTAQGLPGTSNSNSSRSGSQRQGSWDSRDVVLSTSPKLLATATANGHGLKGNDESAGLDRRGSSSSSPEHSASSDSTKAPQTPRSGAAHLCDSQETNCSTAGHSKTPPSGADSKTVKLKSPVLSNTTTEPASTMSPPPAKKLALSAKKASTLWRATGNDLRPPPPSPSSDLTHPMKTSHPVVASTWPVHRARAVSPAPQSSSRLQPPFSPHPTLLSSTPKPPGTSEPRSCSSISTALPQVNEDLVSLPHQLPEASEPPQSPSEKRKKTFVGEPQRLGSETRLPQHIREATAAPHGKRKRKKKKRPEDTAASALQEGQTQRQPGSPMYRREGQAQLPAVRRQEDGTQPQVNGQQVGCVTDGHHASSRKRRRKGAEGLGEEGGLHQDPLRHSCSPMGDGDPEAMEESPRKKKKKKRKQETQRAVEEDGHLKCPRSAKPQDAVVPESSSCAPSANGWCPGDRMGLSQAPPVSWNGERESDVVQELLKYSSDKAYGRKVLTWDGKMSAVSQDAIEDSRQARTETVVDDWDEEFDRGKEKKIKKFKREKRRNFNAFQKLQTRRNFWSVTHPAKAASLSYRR
Summary of the method: as §1

USP38 = molecular target: T2, USP38 (UniProt Q8NB14)
T2 sequence (whole entry): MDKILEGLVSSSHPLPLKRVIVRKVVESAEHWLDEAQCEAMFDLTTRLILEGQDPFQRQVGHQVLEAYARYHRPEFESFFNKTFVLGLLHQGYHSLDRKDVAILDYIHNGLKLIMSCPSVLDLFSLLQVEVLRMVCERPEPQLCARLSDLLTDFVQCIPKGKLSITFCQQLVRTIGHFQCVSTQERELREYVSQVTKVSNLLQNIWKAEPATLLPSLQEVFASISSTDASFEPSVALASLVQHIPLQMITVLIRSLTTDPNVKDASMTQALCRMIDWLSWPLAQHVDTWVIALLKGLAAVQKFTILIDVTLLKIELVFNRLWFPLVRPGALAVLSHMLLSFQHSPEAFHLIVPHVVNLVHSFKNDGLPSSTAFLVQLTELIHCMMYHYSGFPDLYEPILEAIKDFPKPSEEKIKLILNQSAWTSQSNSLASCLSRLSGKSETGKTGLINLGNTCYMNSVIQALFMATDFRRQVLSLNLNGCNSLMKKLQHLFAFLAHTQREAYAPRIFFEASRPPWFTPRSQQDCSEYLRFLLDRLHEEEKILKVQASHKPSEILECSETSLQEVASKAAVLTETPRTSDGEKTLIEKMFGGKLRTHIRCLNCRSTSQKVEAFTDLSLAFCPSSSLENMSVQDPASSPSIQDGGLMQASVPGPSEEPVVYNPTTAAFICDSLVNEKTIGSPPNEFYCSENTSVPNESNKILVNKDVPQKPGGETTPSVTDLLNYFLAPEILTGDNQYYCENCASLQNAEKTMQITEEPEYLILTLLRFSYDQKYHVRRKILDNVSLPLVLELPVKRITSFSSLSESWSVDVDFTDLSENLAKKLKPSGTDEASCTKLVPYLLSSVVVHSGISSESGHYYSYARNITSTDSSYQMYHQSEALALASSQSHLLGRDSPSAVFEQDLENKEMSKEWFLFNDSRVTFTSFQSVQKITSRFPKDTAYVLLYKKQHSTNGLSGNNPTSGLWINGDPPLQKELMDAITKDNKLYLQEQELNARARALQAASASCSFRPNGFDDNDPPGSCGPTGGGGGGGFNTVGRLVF
Summary of the method: as §1

USP39 = molecular target: T3, USP39 (UniProt Q53GS9)
T3 sequence (whole entry): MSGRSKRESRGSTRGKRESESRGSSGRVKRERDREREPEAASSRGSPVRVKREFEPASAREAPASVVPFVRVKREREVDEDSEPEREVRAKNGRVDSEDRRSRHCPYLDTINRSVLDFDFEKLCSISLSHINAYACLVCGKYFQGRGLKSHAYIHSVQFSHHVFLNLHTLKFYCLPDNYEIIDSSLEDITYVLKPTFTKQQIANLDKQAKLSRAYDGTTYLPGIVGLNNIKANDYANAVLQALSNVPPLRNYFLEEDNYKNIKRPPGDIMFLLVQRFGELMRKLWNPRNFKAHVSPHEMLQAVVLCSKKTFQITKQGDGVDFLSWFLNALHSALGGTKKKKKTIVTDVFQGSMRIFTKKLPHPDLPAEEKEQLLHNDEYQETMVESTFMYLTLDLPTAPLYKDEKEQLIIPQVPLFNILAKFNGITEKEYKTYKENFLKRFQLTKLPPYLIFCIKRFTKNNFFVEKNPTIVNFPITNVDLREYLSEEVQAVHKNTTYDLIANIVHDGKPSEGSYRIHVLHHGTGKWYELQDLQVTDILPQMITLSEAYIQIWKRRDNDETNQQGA
Summary of the method: as §1

USP4 = molecular target: T4, USP4 (UniProt Q13107)
T4 sequence (whole entry): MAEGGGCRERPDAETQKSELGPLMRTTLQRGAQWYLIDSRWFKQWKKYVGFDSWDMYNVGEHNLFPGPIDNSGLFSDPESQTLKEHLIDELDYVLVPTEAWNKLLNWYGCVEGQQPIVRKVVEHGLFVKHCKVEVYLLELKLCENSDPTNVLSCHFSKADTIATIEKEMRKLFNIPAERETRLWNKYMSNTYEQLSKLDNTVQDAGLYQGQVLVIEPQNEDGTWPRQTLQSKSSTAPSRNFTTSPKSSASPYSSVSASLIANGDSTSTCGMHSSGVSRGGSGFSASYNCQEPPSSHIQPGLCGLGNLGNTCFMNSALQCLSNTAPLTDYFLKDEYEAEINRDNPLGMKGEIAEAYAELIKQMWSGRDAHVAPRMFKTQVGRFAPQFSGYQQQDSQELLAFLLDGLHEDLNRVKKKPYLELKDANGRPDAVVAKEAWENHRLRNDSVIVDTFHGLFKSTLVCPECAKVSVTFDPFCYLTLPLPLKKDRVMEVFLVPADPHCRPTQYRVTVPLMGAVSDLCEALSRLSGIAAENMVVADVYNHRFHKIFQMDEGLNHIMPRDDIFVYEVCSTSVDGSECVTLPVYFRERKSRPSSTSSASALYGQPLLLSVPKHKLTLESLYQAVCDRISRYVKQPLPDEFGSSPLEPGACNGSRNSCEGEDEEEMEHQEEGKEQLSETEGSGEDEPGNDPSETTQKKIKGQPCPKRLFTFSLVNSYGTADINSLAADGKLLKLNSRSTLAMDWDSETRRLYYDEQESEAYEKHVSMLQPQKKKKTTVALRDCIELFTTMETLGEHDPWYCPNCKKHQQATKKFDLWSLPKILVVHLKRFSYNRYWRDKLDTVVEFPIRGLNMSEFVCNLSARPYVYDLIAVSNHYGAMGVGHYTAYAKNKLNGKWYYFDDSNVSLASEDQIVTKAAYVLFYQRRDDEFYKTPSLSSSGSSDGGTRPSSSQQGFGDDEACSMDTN
Summary of the method: as §1

Measured: log2 ratio of Biotin-Ahx-Ub-VS probe labelling

USP34, sequence (Q70CQ2 whole entry, the tested form may be a part): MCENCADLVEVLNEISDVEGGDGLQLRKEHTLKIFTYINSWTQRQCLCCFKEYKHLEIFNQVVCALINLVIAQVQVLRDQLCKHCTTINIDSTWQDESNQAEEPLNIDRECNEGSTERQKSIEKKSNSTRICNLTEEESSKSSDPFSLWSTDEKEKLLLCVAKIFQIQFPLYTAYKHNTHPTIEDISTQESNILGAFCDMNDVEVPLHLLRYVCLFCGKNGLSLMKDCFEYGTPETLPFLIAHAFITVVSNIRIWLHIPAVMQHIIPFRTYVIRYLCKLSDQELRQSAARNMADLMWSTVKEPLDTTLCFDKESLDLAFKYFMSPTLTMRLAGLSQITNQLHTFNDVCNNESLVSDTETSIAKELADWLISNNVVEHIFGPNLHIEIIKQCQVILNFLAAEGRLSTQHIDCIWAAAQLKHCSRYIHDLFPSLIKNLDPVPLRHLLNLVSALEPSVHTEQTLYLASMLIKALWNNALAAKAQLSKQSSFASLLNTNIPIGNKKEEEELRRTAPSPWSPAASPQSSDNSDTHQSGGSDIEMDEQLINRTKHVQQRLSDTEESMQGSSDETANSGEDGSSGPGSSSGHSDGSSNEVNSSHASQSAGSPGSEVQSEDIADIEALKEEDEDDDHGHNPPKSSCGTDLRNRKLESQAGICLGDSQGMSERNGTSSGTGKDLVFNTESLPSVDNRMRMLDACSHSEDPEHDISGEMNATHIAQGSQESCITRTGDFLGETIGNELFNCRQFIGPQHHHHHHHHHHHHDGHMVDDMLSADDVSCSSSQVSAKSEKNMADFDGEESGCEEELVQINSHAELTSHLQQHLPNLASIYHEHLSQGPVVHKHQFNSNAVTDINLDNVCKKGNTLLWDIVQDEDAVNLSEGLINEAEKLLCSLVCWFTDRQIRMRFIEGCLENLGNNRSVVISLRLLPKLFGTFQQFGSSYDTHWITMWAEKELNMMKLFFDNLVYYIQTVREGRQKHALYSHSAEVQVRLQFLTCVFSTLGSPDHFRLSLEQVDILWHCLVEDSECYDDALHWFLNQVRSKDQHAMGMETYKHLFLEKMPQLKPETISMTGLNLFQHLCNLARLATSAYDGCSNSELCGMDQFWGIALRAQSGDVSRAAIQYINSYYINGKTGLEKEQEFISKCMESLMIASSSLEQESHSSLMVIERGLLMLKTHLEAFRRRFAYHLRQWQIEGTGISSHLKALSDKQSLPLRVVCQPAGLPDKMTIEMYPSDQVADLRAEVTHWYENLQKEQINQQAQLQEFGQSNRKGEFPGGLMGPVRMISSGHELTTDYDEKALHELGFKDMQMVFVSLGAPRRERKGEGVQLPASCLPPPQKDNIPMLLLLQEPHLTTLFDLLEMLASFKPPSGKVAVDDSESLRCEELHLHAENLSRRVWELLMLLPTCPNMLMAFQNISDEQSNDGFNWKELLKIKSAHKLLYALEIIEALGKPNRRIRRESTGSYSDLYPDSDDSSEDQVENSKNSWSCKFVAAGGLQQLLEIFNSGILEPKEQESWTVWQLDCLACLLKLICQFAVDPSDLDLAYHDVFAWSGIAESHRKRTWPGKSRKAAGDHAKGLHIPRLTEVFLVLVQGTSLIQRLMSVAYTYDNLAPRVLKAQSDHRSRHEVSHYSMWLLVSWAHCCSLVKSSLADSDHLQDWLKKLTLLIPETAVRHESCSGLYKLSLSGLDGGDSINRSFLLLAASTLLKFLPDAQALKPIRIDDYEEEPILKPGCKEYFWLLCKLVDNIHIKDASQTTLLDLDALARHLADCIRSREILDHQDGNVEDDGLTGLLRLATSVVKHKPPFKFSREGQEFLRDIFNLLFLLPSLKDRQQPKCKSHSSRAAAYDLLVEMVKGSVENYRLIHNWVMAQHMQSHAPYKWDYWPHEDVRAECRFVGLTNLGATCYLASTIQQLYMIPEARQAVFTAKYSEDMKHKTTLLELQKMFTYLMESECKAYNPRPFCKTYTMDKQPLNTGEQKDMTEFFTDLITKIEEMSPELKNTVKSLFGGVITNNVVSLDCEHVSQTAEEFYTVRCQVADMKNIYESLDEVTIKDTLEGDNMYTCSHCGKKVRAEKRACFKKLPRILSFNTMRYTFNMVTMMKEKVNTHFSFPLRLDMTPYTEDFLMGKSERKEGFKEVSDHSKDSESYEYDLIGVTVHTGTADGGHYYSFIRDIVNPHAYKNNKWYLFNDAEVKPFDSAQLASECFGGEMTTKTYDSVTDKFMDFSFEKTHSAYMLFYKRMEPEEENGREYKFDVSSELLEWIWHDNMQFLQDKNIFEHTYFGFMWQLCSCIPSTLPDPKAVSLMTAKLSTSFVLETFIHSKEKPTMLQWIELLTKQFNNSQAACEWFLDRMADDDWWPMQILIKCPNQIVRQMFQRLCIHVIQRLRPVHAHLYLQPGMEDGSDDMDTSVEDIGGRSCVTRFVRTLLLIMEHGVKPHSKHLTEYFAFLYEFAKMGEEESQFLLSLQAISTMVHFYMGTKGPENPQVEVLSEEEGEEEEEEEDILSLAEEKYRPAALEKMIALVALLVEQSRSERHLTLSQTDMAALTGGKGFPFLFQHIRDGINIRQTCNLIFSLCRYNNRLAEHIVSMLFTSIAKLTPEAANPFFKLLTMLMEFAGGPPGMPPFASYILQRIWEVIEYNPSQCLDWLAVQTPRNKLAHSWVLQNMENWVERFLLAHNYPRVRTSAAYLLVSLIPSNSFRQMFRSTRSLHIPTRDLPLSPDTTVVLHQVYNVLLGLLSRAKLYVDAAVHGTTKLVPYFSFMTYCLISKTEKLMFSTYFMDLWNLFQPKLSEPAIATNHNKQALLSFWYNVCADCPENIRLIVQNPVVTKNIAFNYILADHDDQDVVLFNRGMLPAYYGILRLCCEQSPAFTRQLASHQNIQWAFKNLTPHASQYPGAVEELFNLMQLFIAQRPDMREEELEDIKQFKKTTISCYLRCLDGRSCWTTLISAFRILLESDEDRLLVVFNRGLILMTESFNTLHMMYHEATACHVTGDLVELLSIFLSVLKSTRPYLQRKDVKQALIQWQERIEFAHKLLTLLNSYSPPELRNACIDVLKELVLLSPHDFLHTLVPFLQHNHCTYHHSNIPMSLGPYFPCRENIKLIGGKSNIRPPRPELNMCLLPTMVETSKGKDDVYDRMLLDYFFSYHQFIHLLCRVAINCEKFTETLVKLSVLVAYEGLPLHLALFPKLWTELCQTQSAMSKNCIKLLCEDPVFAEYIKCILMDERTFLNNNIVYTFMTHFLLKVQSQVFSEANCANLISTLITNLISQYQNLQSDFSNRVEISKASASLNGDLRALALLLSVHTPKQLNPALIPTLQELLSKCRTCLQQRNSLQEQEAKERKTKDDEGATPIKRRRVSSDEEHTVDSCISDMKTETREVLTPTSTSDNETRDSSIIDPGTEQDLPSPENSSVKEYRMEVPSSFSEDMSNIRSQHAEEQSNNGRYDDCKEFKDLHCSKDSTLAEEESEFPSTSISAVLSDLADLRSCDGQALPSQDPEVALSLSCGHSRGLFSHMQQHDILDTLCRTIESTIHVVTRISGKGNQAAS

Cl.O=C(CCl)N1CCC(n2nc3ccccc3n2)CC1
inactive: USP34 -0.257 | USP36 0.0455 | USP38 -0.223 | USP39 -0.0437 | USP4 -0.443
